# Shown is part of a subset that was picked to be rich in hits.
# GluA2 TARP mod = modulators of AMPA receptor GluA2-stargazin complexes | HEK293 GluA2+stargazin, membrane potential dye (FDSS), glutamate EC50; hits were called plate by plate, in both directions | calls only at 30 µM | actives 3.5% (n = 40,000) | AID 1259245;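 active means any of four per-well response measures lying three or more SD from its plate-wide compound average, in either direction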
# GIRK2 act = Activates human GIRK2-containing potassium channels. activation (% efficacy), % for hits at 37.5 µM. P48051. HEK293 GIRK2/NPY4 cells, thallium flux fluorescence. 34,000 tested, under 10 active;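 active means primary screen hit, no activity in plain HEK293 cells, and in GIRK2-only cells above 5% efficacy rising with concentration; inactive means the rest, including fluorescent compounds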;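 further: efficacy is normalized control-subtracted fluorescence 15 s after thallium addition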
# Active calls of the source: *; i = inactive; · = no result shown; + = active, no number.
SMILES,GluA2 TARP mod,GIRK2 act
O=C(Nc1ccc2c(c1)CN(C(=O)c1ccco1)CC2)c1cnccn1,+,i
CCCc1nnsc1C(=O)Nc1ccc2c(c1)N(S(C)(=O)=O)CCC2,i,i
CCc1cc(CC)n(-c2nc3c(c(=O)n(Cc4ccccc4)c(=O)n3C)n2CCOC)n1,+,·
COc1cccc(CNC(=O)Cn2nc(S(=O)(=O)c3ccc(C)cc3)ccc2=O)c1OC,i,i
Cc1nc(Nc2ccc(NC(=O)Cc3ccccc3)cc2)cc(-n2ccnc2)n1,i,i
COc1ccc(NC(=O)c2ccc(=O)[nH]n2)c(OC)c1,i,i
COc1cccc(C(CNC(=O)c2cc(OC)c(OC)cc2[N+](=O)[O-])N2CCOCC2)c1 (centres undefined),i,i
CCSc1ccccc1C(=O)N1CCN(c2ncnc3c2nnn3-c2ccc(C)cc2)CC1,i,·
CCc1nc(SCC(=O)N(CC)CC)c(C#N)c2c1CCCC2,+,·
COc1ccccc1/C=C1\Oc2cc(OCC(N)=O)ccc2C1=O,i,·
COc1ccc(Nc2cc(C)nc(N3CCN(C(=O)C4CCCC4)CC3)n2)cc1,+,i
COc1ccc(CC(=O)Nc2ccc(N3CCCC3=O)c(OC)c2)cc1,i,i
COc1cccc2sc(N(Cc3cccnc3)C(=O)c3cc(C)nn3C)nc12,i,i
O=C(C1=COCCO1)N(CCN1CCOCC1)c1nc2ccccc2s1,i,·
O=C1c2ccccc2C(O)(Cc2ccccc2)N1C(c1ccccc1)c1ccccc1 (centres undefined),+,·
O=C(Nc1ccccc1)c1ccc(C(=O)Nc2ccccc2)nc1,i,·
O=C(C1CC1)N1CCc2ccc(NS(=O)(=O)c3ccc(Cl)cc3)cc21,i,i
COc1cc(Cl)c(C)cc1NC(=O)C1COc2ccccc2O1 (centres undefined),i,i
CN(CCC#N)C(=O)CCn1cnc2c(cnn2-c2ccccc2)c1=O,·,i
CN(C1CCCC1)S(=O)(=O)c1ccc(C(=O)Nc2sc3c(c2C(N)=O)CCCC3)cc1,i,·
Cc1nc(NCCNC(=O)Nc2ccc(C)c(F)c2)cc(-n2cccn2)n1,i,i
O=S(=O)(NCC1COC2(CCCCC2)O1)c1ccc(Br)cc1 (centres undefined),i,i
O=C(CN1CCC(c2nnc(C3CC3)o2)CC1)NCCc1ccccc1,+,i
COCCn1c(=NC(=O)CS(=O)(=O)c2ccc(OC)cc2)sc2cc(F)cc(F)c21,i,i
CCOC(=O)CCn1c(=O)c2c(nc3n(-c4ccc(OC)cc4)c(C)cn23)n(C)c1=O,i,·
SMILES,GluA2 TARP mod,GIRK2 act
CC(C)(C)NC(=O)N1CCC(CNC(=O)c2cc(-c3ccccc3)on2)CC1,i,i
NC(=O)C1CCN(C(=O)Cc2cc(-c3ccc(F)cc3)on2)CC1,i,i
O=C(Nc1cccc(-c2cnc3n2CCC3)c1)c1cc(-c2ccco2)on1,+,i
O=c1oc(-c2cccnc2)nc2ccc(Br)cc12,i,i
COc1cc(S(=O)(=O)Nc2cc(Cl)ccc2O)ccc1Cl,+,i
CCOC(=O)c1ccccc1NC(=O)Cn1cnc(-c2cccs2)cc1=O,i,i
Cc1cc(NC(=O)c2c(F)cccc2F)n(-c2nc3c(cnn3-c3ccc(C)c(C)c3)c(=O)[nH]2)n1,+,i
Cc1ccc(-n2ccnc2N2CCN(C(=O)Cc3ccccc3)CC2)cc1,i,i
O=C(Nc1ccc(F)cc1)c1ccc(Cl)c(S(=O)(=O)N2CCCCCC2)c1,i,·
Cc1nn(C2CCS(=O)(=O)C2)c2nc(-c3ccco3)cc(C(=O)NCCc3ccc(F)cc3)c12 (centres undefined),+,i
CC(C)N(CC#CCNS(=O)(=O)c1ccc(OC(F)(F)F)cc1)C(C)C,+,·
Cc1ccc(C)c(NC(=O)Cn2c(=O)c(CNc3ccccc3)cc3cc4c(cc32)OCCO4)c1,+,i
CCn1c(=NC(=O)c2ccnn2C)sc2cc(C)ccc21,·,i
c1coc(CNc2nc(N3CCOCC3)nc(N3CCOCC3)n2)c1,i,i
COc1cc(OC)cc(C2=NC3(CCCC3)N(C(=O)c3ccc(OC)c(OC)c3)C2=S)c1,i,i
COc1ccccc1OCC(=O)Nc1ccc2c(c1)N(C(=O)C(C)(C)C)CC2,+,i
Cc1ccnc(Nc2ccc(NCCNC(=O)Nc3ccc4c(c3)OCCO4)nn2)c1,·,i
CC1=NN(c2ccccc2)C(=O)C1C(=O)c1ccc(S(=O)(=O)N2CCCCC2)cc1 (centres undefined),i,i
Cc1onc(-c2ccccc2Cl)c1C(=O)N1CCN(c2nccn2C)CC1,i,i
Cn1cc(C(=O)N2CCCCCC2)cc(NC(=O)c2cc(Cl)ccc2Cl)c1=O,i,·
CCn1ccc(C(=O)Nc2sc3c(c2-c2nc4ccccc4s2)CCN(C)C3)n1,+,·
N#Cc1nc(-c2ccc(S(=O)(=O)N3CCCCCC3)cc2)oc1NCCN1CCOCC1,i,i
COCCn1c(SCc2ccccc2)nnc1-c1cn(C)nc1OC,i,i
CC1CCCCN1c1nc2c(S(=O)(=O)c3ccccc3)nnn2c2ccc(Cl)cc12 (centres undefined),+,i

# Source: PubChem BioAssay
